From PubChem BioAssay AID1224865 (Sanford-Burnham Center for Chemical Genomics, 2016)
“And” between values parts separate entries of the source, which are not always exact repeats. Identical values can stand only once. In all, about 360,000 compounds went through this assay and about 1,100 (0.31%) were called active. Rule as the data show it: active = activity change above about 30% (passing the limit was not always enough); inactive = the rest. Only a selection was taken, and actives are over-represented in it overall. A structure can be active in one record and inactive in another.

What follows are compounds tested against Hepatocyte nuclear factor 4-alpha (Homo sapiens) (UniProt P41235) (assay: HNF4-alpha DNA association modulation – biochemical, fluorescence polarization, FITC-DNA, primary screen (AID 1224865)). Details: HNF4a-FITC DNA binding, 1 h, at 10 µM, stronger effect = higher value.
Chain of Hepatocyte nuclear factor 4-alpha (Homo sapiens) (P41235 whole entry, looked up): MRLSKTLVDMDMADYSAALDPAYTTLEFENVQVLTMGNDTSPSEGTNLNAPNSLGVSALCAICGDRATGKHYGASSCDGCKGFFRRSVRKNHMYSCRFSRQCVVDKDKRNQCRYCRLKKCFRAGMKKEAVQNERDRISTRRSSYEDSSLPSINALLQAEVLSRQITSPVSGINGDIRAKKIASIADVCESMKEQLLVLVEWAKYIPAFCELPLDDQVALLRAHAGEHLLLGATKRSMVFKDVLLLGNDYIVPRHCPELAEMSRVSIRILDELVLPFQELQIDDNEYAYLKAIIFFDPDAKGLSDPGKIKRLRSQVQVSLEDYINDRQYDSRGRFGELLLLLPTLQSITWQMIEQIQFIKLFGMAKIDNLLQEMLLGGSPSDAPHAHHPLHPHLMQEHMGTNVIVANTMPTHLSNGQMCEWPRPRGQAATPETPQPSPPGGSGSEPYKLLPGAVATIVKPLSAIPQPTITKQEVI

Row | Compound | activity change
1 | Cc1nc2ccccc2n1CC(O)c1ccccc1 (stereo not given) | -4.17% (inactive)
2 | COC(=O)c1cccc(N(CC(=O)NCC2CCCO2)C(=O)CCC(=O)Nc2cc(C)on2)c1 (stereo not given) | 2.32% (inactive)
3 | COc1ccc(CN2CCCCC2C)cc1OC (stereo not given) | -0.13% (inactive)
4 | Cc1ccccc1OCCC(=O)Nc1c(C)n(C)n(-c2ccccc2)c1=O | -0.09% (inactive)
5 | O=C1COc2ccc(S(=O)(=O)NCCc3ccc(Cl)cc3)cc2N1 | 1.98% (inactive)
6 | CC(=O)NC(CC(=O)Nc1nc(-c2ccccc2)c(C(C)=O)s1)c1ccccc1 (stereo not given) | 0.99% (inactive)
7 | COc1ccc(NC2=CC(=S)NC(C)(C)C2)cc1 | 39.2% (active)
8 | CC(=O)N1C(=O)/C(=C2\SC(=S)N(NC(=O)c3ccc(O)cc3)C2=O)c2ccccc21 | -1.57% (inactive)
9 | CCOC(=O)c1cc(NC(=O)c2ccc(Cl)cc2)c(=O)oc1-c1ccccc1 | -0.75% (inactive)
10 | O=C(NN1C(=O)C2C3C=CC(C3)C2C1=O)c1ccco1 (stereo not given) | 1.06% (inactive)
11 | O=C(O)c1ccc(N=NN2CCOCC2)cc1 | 1.22% (inactive)
12 | COc1cc(C)c(CN2CCN(C(=O)CCC(=O)c3ccc(C)s3)CC2)cc1OC | -0.43% (inactive)
13 | COc1cccc(NS(=O)(=O)c2ccc3[nH]cc(C(=O)NCCCOC(C)C)c(=O)c3c2)c1 | 0.82% (inactive)
14 | CCOc1ccc(/C=C(/NC(=O)c2ccccc2)C(=O)NCCC(=O)O)cc1 | 1.05% (inactive)
15 | Cc1cc(NC(=O)CSc2nc(=O)cc(N)n2-c2ccc(F)cc2)no1 | -1.93% (inactive)
16 | O=C(CC1SC(=Nc2ccccc2F)N(CCN2CCOCC2)C1=O)Nc1ccc(F)cc1F (stereo not given) | 2.99% (inactive)
17 | Cc1nc(N)sc1N=Nc1c(C)n(C)n(-c2ccccc2)c1=O | 6.08% (inactive)
18 | CCn1c(/C=C/c2ccc([N+](=O)[O-])o2)nc2ccccc2c1=O | 92.1% (active)
19 | CCOC(=O)N1CCN(C(=O)C2CCN(S(C)(=O)=O)CC2)CC1 | 30.5% (active)
20 | CCOC(=O)C1CCN(C(=O)C2CCN(S(=O)(=O)N3CCCC3)CC2)CC1 | -3.6% (inactive)

Row | Compound | activity change
21 | Cc1cccc(NS(=O)(=O)c2ccc([N+](=O)[O-])cc2)n1 | 0.15% (inactive)
22 | Cc1ccc(S(=O)(=O)N2CC(O)C[C@H]2C(=O)OCC(=O)Nc2ccc(N3CCOCC3)cc2)cc1C (stereo not given in full) | -2.65% (inactive)
23 | Cc1ccc(Cl)cc1N1CCN(C(=O)c2cccc3c(=O)c(C)c(-c4ccccc4)oc23)CC1 | -0.99% (inactive)
24 | CC(C)c1ccc2oc(=O)cc(CN3CCN(Cc4ccccc4)CC3)c2c1 | 2.71% (inactive)
25 | COc1ccc2oc(N)nc2c1 | 0.82% (inactive)
26 | COCCNC(=O)c1cc2c(Br)ccc(Br)c2nc1N | -2.58% (inactive)
27 | CCc1nnc(NC(=O)CSc2nc(SC)ns2)s1 | 0.21% (inactive)
28 | NC(=O)Cn1nc([N+](=O)[O-])nc1Oc1ccc(Br)cc1 | 3.81% (inactive)
29 | COc1ccc(CCNC2=CC(=O)CC(C)(C)C2)cc1 | 2.16% (inactive)
30 | C#CCOCCOCCOCCNc1nc(N2CCN(C(=O)C([C@@H](C)O)n3cc([C@@H](N)CCCCN)nn3)CC2)nc(N2CCN(C(=O)[C@H](CCCCN)n3cc(CN)nn3)CC2)n1 (stereo not given in full) | 59.9% (active)
31 | COC(=O)C1=C(C(=O)OC)C2(OC1c1ccc(Br)cc1)C(=O)c1ccccc1C2=O (stereo not given) | 0.81% (inactive)
32 | Cc1c(N=Nc2ccc(N(C)C)cc2)c(=O)n(-c2ccccc2)n1C | 35.5% (active)
33 | O=C(NC1CCCC1)C1c2ccccc2OCC(=O)N1CC(F)(F)F (stereo not given) | 2% (inactive)
34 | O=C(c1ccc[nH]c1=S)N1CCN(S(=O)(=O)c2ccc(Br)cc2Cl)CC1 | 0.57% (inactive)
35 | Cc1ccc(C(=O)OCC(=O)NC2CCCCCCC2)cc1C | -0.78% (inactive)
36 | O=C(NCc1ccccc1)C1CNCC(C(=O)NCc2ccccc2)C1 (stereo not given) | -1.7% (inactive)
37 | COc1ccc(-c2nc3cc(C)ccn3c2NC2CCCCC2)cc1SC1CCCCC1 | 47.8% (active) and 27.6% (inactive)
38 | CCc1ccc2oc(=O)cc(CN3CCCCC3C)c2c1 (stereo not given) | 39.9% (active)
39 | Cc1ccc(-c2cnc(C(O)c3cc(Cl)cc(Cl)c3)[nH]2)cc1 (stereo not given) | 2.03% (inactive)
40 | CCOC(=O)/C(C#N)=C\c1c(C)cc(C)c(COC(C)=O)c1C | 2.55% (inactive)

Row | Compound | activity change
41 | CCc1ccc2oc(-c3ccc(N)cc3)nc2c1 | 71.8% (active)
42 | CN1/C(=c2/s/c(=C3/C(=O)N(c4ccccc4)NC3=Nc3ccccc3)n(C)c2=O)C(C)(C)c2ccccc21 | 66.2% (active)
43 | Cc1nc(SCC(=O)N2CCc3ccccc3C2)c2c(C)c(C)sc2n1 | -0.31% (inactive)
44 | Cc1cc(C(=O)CC#N)c(C)n1-c1c(C)n(C)n(-c2ccccc2)c1=O | 11.5% (inactive)
45 | N[C@@H](Cc1ccccc1)C(=O)N1CCOCC1 | 2.36% (inactive)
46 | O=C(Nc1cc(Cl)ccc1N1CCOCC1)c1ccc(N2CCCC2=O)cc1 | -2.01% (inactive)
47 | O=C(CSc1nnc(Cn2cnc3ccccc32)o1)c1ccccc1 | 1.06% (inactive)
48 | Cc1nc2ccccc2nc(=O)c1NNc1ccc([N+](=O)[O-])cc1 | 71% (active)
49 | Cc1ccc2[nH]c(=O)c(CN3CCCCC3)c(-c3ccccc3)c2c1 | -1.94% (inactive)
50 | COc1cccc(/C=N/NC(=O)c2[nH]nc3c2CCc2ccccc2-3)c1O | 49.2% (active)
51 | Cn1c2ccccc2c2cc(/C=C(\NC(=O)c3ccccc3)C(=O)NCC(=O)O)ccc21 | 43.6% (active)
52 | CC(=O)c1c(C)[nH]c(C(=O)OCC(=O)NCCC(C)C)c1C | -3.31% (inactive)
53 | COc1cccc(/C=C/C(=O)OCC(=O)N2CCCc3ccccc32)c1 | -0.26% (inactive)
54 | Cc1cc(C)n2nc(C(=O)Nc3cccc(S(=O)(=O)N4CCOCC4)c3)nc2n1 | -1.39% (inactive)
55 | CCc1ccc(NC(=O)CC2C(=O)NCCN2C(=S)Nc2ccccc2)cc1 (stereo not given) | 1.59% (inactive)
56 | CCOC(=O)C1CCN(C(=O)C2CCN(S(=O)(=O)CC)CC2)CC1 | -4.66% (inactive)
57 | CC(=O)c1cc(NC(=O)c2ccccc2)c(=O)oc1/C=C/N(C)C | 102% (active)
58 | CC(C)c1ccc(Nc2nnc(SCC(=O)c3nnc(-c4ccccc4)o3)s2)cc1 | 7.36% (inactive)
59 | CN(C)c1ccc(-n2cccc2/C=N/n2cnnc2)cc1 | -0.7% (inactive)
60 | CCCN(CCC)c1nc2c(C)cccn2c(=O)c1/C=C1/SC(=S)N(Cc2ccco2)C1=O | 8.02% (inactive)
